Test results as given in PubChem BioAssay (NCI).
About 83,000 compounds went through this panel and 20% of them were active in at least one assay; those are over-represented in the sample as a whole.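 The test compound was applied at a single concentration to cells in 96-well plates for 48 hours, and percent growth was recorded.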 The source made the active and inactive calls.

These molecules were tested on ACHN renal (assay: NCI-60 one-dose screen, 48 h (100 = growth as untreated, 0 = no growth, -100 = all killed)). Conditions: 10 µM unless noted.
Description: Growth inhibition of the ACHN human tumor cell line is measured as a screen for anti-cancer activity. Cells are grown in 96 well plates and exposed to the test compound for 48 hours. Compounds are tested at a single concentration, which is 10^-5 M for most compounds. The reported endpoint is percent growth (GI% or GIPRCNT), where numbers from 0 - 100% represent growth inhibition, and numbers from -100% - 0 represent cell death. For example, a value of 40 represents 60% growth inhibition. A value of 0 means no net growth occurred over the course of the experiment. A value of -40 indicates 40% of cells at the beginning of the experiment died by the end of the experiment. A value of -100 means all cells are dead at the end of the experiment.
NCI-60 Human Tumor Cell Lines Screen was performed using the standard one-dose NCI protocol, which is described in more detail at https://dtp.cancer.gov/discovery_development/nci-60/default.htm.
Compounds with GIPRCNT values below 10 were considered active. Activity score was based on GIPRCNT using the following formula: […]
Score is 0 for GIPRCNT values of 100 or above, 50 for GIPRCNT values of 0, and 100 for GIPRCNT values of -100.

SMILES	growth
COCCn1cc(-c2nc(-c3cc4cccnc4n3C)cs2)c2ccccc21	54.9% (inactive)
C=CN(C(=O)N1CCN(c2cc3c(cc2F)c(=O)c(C(=O)O)cn3C2CC2)CC1)c1nc(-c2ccccc2)cs1	91.1% (inactive)
COc1ccc(C/C(C)=C(\c2ccc(Cl)cc2)c2ccc(OCCN3CCCC3)cc2)cc1	94.8% (inactive)
O=C(/C=C/c1ccccc1)N(C1CCCCC1)C1CCCCC1	86% (inactive)
COc1ccc(/C=C/C(c2cc(OC)c(OC)c(OC)c2)n2cncn2)cc1O (stereo not given)	63.1% (inactive)
CC(C)(C)OC(=O)CN1CCc2c(sc3ncnc(N4CCN(c5ccc(F)cc5)CC4)c23)C1	85.7% (inactive)
O=C(/C=C/C12c3ccccc3C(c3ccccc31)C1C(=O)NC(=O)C12)c1ccc(Cl)cc1Cl (stereo not given)	28.2% (inactive)
Cn1c(=O)[nH]c(=O)c2nc3c(nc21)-c1ccccc1C3=O	94.2% (inactive)
CCCn1c(=S)sc2c(NNC(C)=O)nc(C)nc21	88.1% (inactive)
Cc1nn(-c2ccc([N+](=O)[O-])cc2)c2ncnc(N/N=C/c3ccccc3O)c12	12% (inactive)
Cc1ccc(C)c2c1sc1nc(N3CCOCC3)c(C#N)c(=O)n12	105% (inactive)
COc1ccc(NC(=O)c2ccc(Nc3ncnc4c3cnn4-c3cccc(F)c3)cc2)cc1	99.6% (inactive)
CN(C)CCC(=O)C1CC1	103% (inactive)
CC1(C)CC[C@]2(CO)CC[C@]3(C)[C@](O)([C@H](O)C[C@@H]4[C@@]5(C)CCCNC(C)(C)[C@@H]5CC[C@]43C)[C@@H]2C1	108% (inactive)
CCN(CC)CCOc1ccc(Nc2ncc3cc(-c4c(Cl)cccc4Cl)c(=O)n(CCOC)c3n2)cc1	5.69% (active)
CCN(CC)CCN1C(=O)c2c(c3c4ccccc4[nH]c3c3ccc4ccccc4c23)C1=O	36.6% (inactive)
COc1ccc(-c2nc(SCC(=O)Nc3nc4ccc(C)cc4s3)[nH]c(=O)c2C#N)cc1OC	96.3% (inactive)
COc1cc(/C=C/C(=O)N2CCN(C(=O)c3cc(OC)c(OC)c(OC)c3)CC2)ccc1OCCCOc1cc2c(cc1OC)C(=O)N1CCC[C@H]1C=N2	0.236% (active)
COc1ccc(CN2C(=O)OC(C)(COC(C)=O)C2=O)cc1 (stereo not given)	102% (inactive)
CS(=O)/C(C#N)=C\C=C\c1cccc(Cl)c1 (stereo not given)	3.18% (active)

SMILES	growth
C=C1CC[C@@H]2C(C)(C)[C@H](O)CC[C@@]2(C)[C@@H]1COc1ccc2ccc(=O)oc2c1	49% (inactive)
CCSc1ccnc(N)n1	96.8% (inactive)
COc1ccc2c(O)c(/C=C3\N=Nc4ncccc43)oc2c1C[C@@H]1CCNC[C@H]1F	-52.7% (active)
COC(=O)/C=C1/SC(=Nc2ccc(F)cc2)N(CCc2c[nH]c3ccc(O)cc23)C1=O	33.8% (inactive)
COc1ccccc1/C=C/C(=O)Nc1ccc(F)cc1	101% (inactive)
C=C1C(=O)O[C@H]2[C@H]1CC/C(COC(=O)C(=O)c1c[nH]c3ccc(Cl)cc13)=C\CC[C@@]1(C)O[C@@H]21	-84.3% (active)
CCN(CC)c1ccc(-c2cc(-c3cc(OC)c(OC)c(OC)c3)nc(N3CCC(O)CC3)c2C#N)cc1	7.6% (active)
CC(C)NS(=O)(=O)/N=C1\NC(=O)NC1=C(Cl)Cl	113% (inactive)
CCN(CC)CCOc1ccc2c(-c3ccccc3)c(-c3ccc(OC)cc3)c(=O)oc2c1	75.3% (inactive)
O=C(O)CC(C(=O)O)/C(=C\c1ccccc1)c1ccccc1 (stereo not given)	104% (inactive)
N#CC1=C(N)Oc2c(sc3c(F)cccc23)C1c1ccc([N+](=O)[O-])cc1 (stereo not given)	-2.28% (active)
CN(C)CCC(CCN(C)C)(C(=O)O)c1ccccc1	98.5% (inactive)
N#Cc1c(-c2ccc(Br)cc2)nc2c(N=Nc3ccc(S(N)(=O)=O)cc3)c(N)nn2c1N	71.1% (inactive)
Cc1cccc(-c2nc(C(C)C)sc2-c2ccnc(NCCCNS(=O)(=O)c3ccc(Cl)cc3)c2)c1	75.6% (inactive)
O=c1oc2c(cc1-c1ccccc1)c(=O)[nH]c1ccccc12	102% (inactive)
Nc1nc(C(=O)N/N=C/c2ccc(F)cc2)nn1-c1ccc(S(N)(=O)=O)cc1	99.2% (inactive)
N[C@@H]1CCC[C@H]1NCCCCN1C(=O)c2cccc3cc([N+](=O)[O-])cc(c23)C1=O	13.3% (inactive)
Nc1ncccc1O	5.59% (active)
C/C(Cc1ccc(Cl)cc1)=C(\c1ccc(OCCN2CCCCCC2)cc1)c1ccc(OC(=O)c2ccccc2)cc1	68.9% (inactive)
CN1CC(c2ccc(Br)cc2)C(C(=O)c2ccc(Br)cc2)C12C(=O)Nc1ccccc12 (stereo not given)	79.6% (inactive)
